According to PubChem BioAssay (NCI):
This is part of a sample that, as a whole, favours compounds with a hit. Of some 83,000 tested, about 20% had one in any assay.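 Activity criterion: percent growth below 10, measured after cells in 96-well plates were exposed to a single compound concentration for 48 hours.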 The source made the active and inactive calls.

What follows are molecules tested on NCI-H322M lung (assay: NCI-60 one-dose screen, 48 h (100 = growth as untreated, 0 = no growth, -100 = all killed)). Settings: 10 µM unless noted.

Structure (SMILES)	growth
O=C1c2cccc3cccc(c23)C(=O)N1N1C(=O)c2cccc3c(N4CCOCC4)ccc(c23)C1=O	94.5% (inactive)
CCO/C=N/C1=C(C#N)C(c2ccc(OC)cc2)c2sc3c(F)cccc3c2O1 (stereo not given)	51.5% (inactive)
Cc1ccc(CNc2ccc(Cl)cc2NCc2ccc(C)c(O)c2)cc1O	17.6% (inactive)
O=C(c1ccc(-c2nc(CSc3nc4ccccc4s3)no2)cc1)N1CCSCC1	100% (inactive)
C/C(=C(/c1ccc(Cl)cc1)c1ccc(OCCN2CCCC2)cc1)c1ccc(Cl)cc1	92.9% (inactive)
CC[C@]12C=CCN3CC[C@@]4(c5cc(NC(=O)CCC(=O)OCc6cn(Cc7ccc(F)cc7)nn6)c(OC)cc5N(C)[C@H]4[C@@](O)(C(=O)OC)[C@@H]1OC(C)=O)[C@@H]32	94.3% (inactive)
C=C(C)[C@@H]1CC[C@]2(C(=O)O)CC[C@]3(C)[C@H](CC[C@@H]4[C@@]5(C)C[C@@H](Cc6cn(CCO[C@@H]7O[C@H](COC(C)=O)[C@H](OC(C)=O)[C@H](OC(C)=O)[C@H]7OC(C)=O)nn6)[C@H](O)C(C)(C)[C@@H]5CC[C@]43C)[C@@H]12	82.7% (inactive)
C=CCn1c(SCC(=O)Nc2ccc(C(=O)/C=C/c3ccc(Cl)cc3)cc2)nnc1-c1cc(-c2ccc(S(N)(=O)=O)cc2)nc2ccccc12	99.7% (inactive)
CCOC(=O)C1=NN(c2ccccc2)C(=O)/C1=C\N1C(=O)CC(=O)NC1=S	96% (inactive)
CC12CCC3c4ccccc4CCC3(CO1)C2 (stereo not given)	94.7% (inactive)
O=C1CC(N2C(=O)/C(=C/C(Cl)=C\c3ccc([N+](=O)[O-])cc3)SC2=S)C(=O)N1c1ccc(Cl)cc1 (stereo not given)	65.1% (inactive)
CC1(C)c2[nH]c3ccccc3c2C[C@]2(C)[C@H]3CC=C4[C@@H]5C[C@@](C)(C(N)=O)CC[C@]5(C)CC[C@@]4(C)[C@]3(C)CC[C@@H]12	76.1% (inactive)
CCCCCOc1ccc(C(=O)/C(Br)=C/C(=O)O)cc1	104% (inactive)
CC(C)N1CCN(Cc2ccc3c(NNC(=O)c4ccccc4)nc4cc(F)ccc4n23)CC1	29.3% (inactive)
N#Cc1cccc(NC(=O)c2oc3ccccc3c2-c2cnn(-c3ccccc3)c2)c1	74.1% [50 µM] (inactive)
Cc1cccc(N2CCN(CC(O)COc3ccc(Cl)cc3)CC2)c1 (stereo not given)	104% (inactive)
CCOC(=O)c1c(C)nc2c(c1N)CC(=O)N2Cc1cc(F)cc(Cl)c1	107% (inactive)
C[C@@H]1CCC[C@H]1CC(N)C(=O)O (stereo not given in full)	106% (inactive)
O=CC1(C2(C=O)c3ccccc3-c3ccccc32)c2ccccc2-c2ccccc21	-20.9% (active)
O=C1Nc2ccc(I)cc2C1=O	107% (inactive)

Structure (SMILES)	growth
CN1CCN(c2ccc(NC(=O)c3nc4ccc5[nH]ncc5c4c4c3CCCC4)cc2C(F)(F)F)CC1	86.3% (inactive)
CN(C)C1CCN(Cc2ccc(NC(=O)c3cncc(C#Cc4cnc(N)c5ncccc45)c3)cc2C(F)(F)F)CC1	112% (inactive)
COc1ccc(C/C(C)=C(/c2ccc(OCCN3CCCCC3)cc2)c2ccc(OC(=O)NCc3ccccc3)cc2)cc1	-81.7% (active)
COc1ccccc1NC(=O)Cn1cc(CN2CCN(c3ccnc4cc(Cl)ccc34)CC2)nn1	95.1% (inactive)
N=C(N)c1ccc(-c2ccc(-c3ccc(F)cc3)o2)o1	42.4% (inactive)
CN1C(=O)/C(=C/c2ccc(C(=O)Nc3ncc(Cc4ccc(Cl)cc4)s3)cc2)SC1=S	56% (inactive)
CCCCCC(=O)OCC(=O)O[C@@H]1C[C@]2(C(C)C)O[C@@]1(C)[C@@H]1CC[C@@H](C)[C@H]1[C@@H]2OC(=O)/C=C/c1ccccc1	84.6% (inactive)
CC(=O)N(N=Nc1ccccc1)c1cccc2ccccc12	94.3% (inactive)
COc1ccc(/C=C2\C(=O)N=C3N2NC(c2cc(Br)ccc2O)C=C(C)N3c2ccccc2)cc1 (stereo not given)	97.3% (inactive)
CC(C)(C)[Si](C)(C)O[C@H]1C(=O)C=CN2CC=C[C@@H]12	104% [100 µM] (inactive)
C=C1C(=O)O[C@H]2[C@H]1CC/C(COC(=O)CSCCSCC(=O)OC/C1=C/CC[C@@]3(C)O[C@H]3[C@H]3OC(=O)C(=C)[C@@H]3CC1)=C\CC[C@@]1(C)O[C@@H]21	77.2% (inactive)
Brc1ccc2[nH]cc(-c3nonc3-c3c[nH]c4ccccc34)c2c1	30.9% (inactive)
COc1cccc(NC(=O)Cn2cc(CN3CCN(c4ccnc5cc(Cl)ccc45)CC3)nn2)c1	91.2% (inactive)
CCOc1ccc(NC(=O)CSc2oc(-c3ccccc3)nc2S(=O)(=O)c2ccc(F)cc2)cc1	75.5% (inactive)
O=C1Nc2ccc(Br)cc2/C1=N/c1n[nH]c(=S)s1	107% (inactive)
COc1ccc(C(=O)C2C(c3ccc(OC)cc3)CN(C)C23C(=O)Nc2ccccc23)cc1 (stereo not given)	103% (inactive)
Cc1noc(C)c1C(=O)OCc1coc2ccccc2c1=O	96.2% (inactive)
C[C@]12CC[C@@H]3c4ccc(O)c([N+](=O)[O-])c4CC[C@H]3[C@@H]1CCC2=O	99% (inactive)
COc1cccc([C@H]2c3[nH]c4ccccc4c3C[C@H]3C(=O)N(CCCCCCC(=O)NO)CC(=O)N23)c1	80.2% (inactive)
CO/N=C(/C)c1ccc(NC(=O)CSc2nnc(-c3ccncc3)n2-c2ccccc2)cc1	84.9% (inactive)
